Compound activity (PubChem BioAssay)
PostGolgi yeast: growth inhibition of a yeast mutant, post-Golgi transport screen; actives 0.9% (n = 98,000); inhibition, % at 10 µM; AID 739; post-Golgi transport phenotypic cell assay;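 note: yeast cells grown in 1536-well plates; yeast grown about 18 h at 30C before absorbance read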
CYP2C19 inhib: human CYP2C19 inhibition | P33261 | CYP2C19 Supersomes, luciferin-H EGE luminescence, 30 min | inhibition, % at 5 µM | actives 21% (n = 96,000);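 active = CYP2C19 inhibition above a set limit at 5 µM in the primary screen, cut at about 50% in these data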;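 note: plate controls were negative control wells for no effect and 2.5 mM tranylcypromine positive control for full effect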
Target sequence (P33261 whole entry, looked up): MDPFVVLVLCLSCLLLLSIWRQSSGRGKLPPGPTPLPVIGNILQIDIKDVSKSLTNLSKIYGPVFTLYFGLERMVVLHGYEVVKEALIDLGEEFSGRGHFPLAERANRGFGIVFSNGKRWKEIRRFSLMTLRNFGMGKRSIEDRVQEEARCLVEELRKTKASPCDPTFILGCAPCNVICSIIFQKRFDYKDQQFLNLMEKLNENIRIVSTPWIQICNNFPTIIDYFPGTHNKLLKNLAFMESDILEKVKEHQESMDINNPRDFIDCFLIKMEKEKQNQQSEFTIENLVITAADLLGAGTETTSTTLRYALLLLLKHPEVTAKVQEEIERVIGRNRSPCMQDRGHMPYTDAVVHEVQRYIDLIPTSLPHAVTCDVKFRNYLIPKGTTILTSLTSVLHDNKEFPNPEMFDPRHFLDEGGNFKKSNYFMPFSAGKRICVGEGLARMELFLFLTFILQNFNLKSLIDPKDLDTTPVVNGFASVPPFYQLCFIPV
CYP2C19 activ: activators of human cytochrome P450 2C19 | recombinant CYP2C19, luciferin-H EGE luminescence; active compounds read high; 0 = fully inhibited enzyme, 1 = untreated enzyme | activation factor at 5 µM | P33261 | 96,000 tested, under 10 active;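 active = activation factor of at least 2 at 5 µM in the primary screen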;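 note: 0 = wells with 2.5 mM tranylcypromine and 1 = vehicle-only wells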
CYP2C9 act: increases human cytochrome P450 2C9 activity; recombinant CYP2C9, luciferin-H conversion, luminescence; active compounds read high; factor 1 = untreated enzyme, 0 = blocked; activation factor at 5 µM; actives 1.4% (n = 96,000); AID 1024;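 active = activation factor of 2 or more for CYP2C9 at a 5 µM dose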;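 note: 0 = sulfaphenazole-blocked wells and 1 = vehicle-only wells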
PostGolgi ctrl: growth of the yeast control strain, post-Golgi counter-screen; efflux-deficient yeast background strain, growth absorbance A615, 16 h; inhibition, % at 10 µM; actives 5% (n = 98,000)
CYP2C9 inhib: inhibitors of human CYP2C9; P11712; CYP2C9 Supersomes, luciferin-H conversion, luminescence; inhibition, % at 5 µM; actives 20% (n = 96,000); AID 777;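 active = blocking of liver enzyme CYP2C9 beyond about 50% at 5 µM, limit read from the data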
Active calls of the source: *; / = no result given. Hits are enriched below; roughly 32% of the tested compounds scored in any of these assays. Cut-off read from the data, not from the text of the source, unless noted: active = inhibition above about 30%; inactive = the rest.

SMILES	PostGolgi yeast	CYP2C19 inhib	CYP2C19 activ	CYP2C9 act	PostGolgi ctrl	CYP2C9 inhib
CCOc1ccccc1NC1c2ccccc2C(=O)N1Cc1ccco1 (stereo not drawn)	-5	63*	0.4	0.8	25	19
O=C(COc1ccc(S(=O)(=O)N2CCCCC2)cc1)NCc1ccncc1	2	92*	0.1	0.1	5	92*
CCCN(CCO)Cc1ccc(F)c(Br)c1	-1	9	0.9	0.8	6	17
O=C(NC1CCCCC1)C(c1ccc2ncccc2c1)N(Cc1ccco1)C(=O)c1ccc2c(c1)OCCO2 (stereo not drawn)	4	70*	0.3	0.3	11	70*
Cc1ccc(-c2nc3cnccn3c2Nc2ccc3c(c2)OCCO3)o1	5	87*	0.1	0.3	12	72*
CC1C(=O)Nc2ccccc2N1C(=O)C1CC1 (stereo not drawn)	-6	-2	1	1	4	-4
CC(C)(C)OC(=O)N[C@@H](Cc1ccccc1)c1nnc(SCC(=O)c2ccc(Cl)cc2)o1	-1	61*	0.4	0.4	8	61*
CCOC(=O)N1CCN(S(=O)(=O)c2ccc(C)cc2)C1c1ccc(OC)cc1 (stereo not drawn)	-9	74*	0.3	1.2	26	-16
O=C(c1ccco1)N1CCN(Cc2ccc(Cl)cc2)CC1	-4	24	0.8	0.9	35*	8
Cc1nc(SCC(=O)N2CCN(c3ccccc3)CC2)c2oc3ccccc3c2n1	0	45	0.6	0.4	35*	56*
O=C(O)C1C2C=CC3(CN(Cc4ccccn4)C(=O)C13)O2 (stereo not drawn)	3	-30	1.3	1.3	6	-27
O=C(CCC1COc2ccccc2O1)NCC1COc2ccccc2O1 (stereo not drawn)	1	/	/	/	18	/
CCOC(=O)CS(=O)(=O)c1nc(-c2ccc(F)cc2)cc(C(F)(F)F)n1	8	-9	1.1	1	48*	-1
Cc1ccc2c(CC(=O)NCC3COc4ccccc4O3)coc2c1 (stereo not drawn)	1	100*	0	0	6	95*
Fc1cccc(-c2cc3nc4c(c(NCc5ccco5)n3n2)CCCC4)c1	3	20	0.8	0.7	49*	33
CCOC(=O)CN(C(=O)CCC(=O)Nc1cc(C)on1)C(C(=O)NC1CCCC1)c1cccnc1 (stereo not drawn)	2	10	0.9	0.9	11	6
O=C(Nc1cccc(-c2cn3ccccc3n2)c1)c1cc2ccccc2oc1=O	-3	39	0.6	0.6	2	42
Cc1nc(NC(=O)c2cc3c(s2)CCCCC3)sc1C(=O)N(C)C	-7	34	0.7	0.4	10	56*
CC1CC(=O)C2=C(C1)Nc1ccccc1N=C2 (stereo not drawn)	-1	22	0.8	0.6	5	45
COc1cc(CNCCc2ccccc2)ccc1OCc1ccc(Cl)nc1	18	68*	0.3	0.7	39*	35
CCOC(=O)CC1=C(C(=O)OCC)C(c2cccs2)C(C#N)=C(N)O1 (stereo not drawn)	-4	78*	0.2	0.7	4	28
C=CCNc1nnc(-c2ccncc2)s1	-3	77*	0.2	0.9	-3	7
COCC(C)n1c(C)cc(C(=O)COC(=O)c2ccc(N3CCCC3=O)cc2)c1C (stereo not drawn)	-5	13	0.9	1	8	2
O=S(=O)(c1ccc(Cl)s1)N1CCN(Cc2ccccc2)CC1	-5	84*	0.2	0.4	5	61*
CCCCC(=O)Nc1ccc(NC(=O)CCCC)nc1	2	25	0.7	0.8	0	24
SMILES	PostGolgi yeast	CYP2C19 inhib	CYP2C19 activ	CYP2C9 act	PostGolgi ctrl	CYP2C9 inhib
COCCCN1C(=O)C(O)=C(C(=O)c2ccc(C)o2)C1c1cccc(Br)c1 (stereo not drawn)	-9	7	0.9	0.9	26	12
N#Cc1nc(COc2ccccc2)oc1NCCN1CCOCC1	1	9	0.9	0.9	11	9
COc1ccc(-n2nnnc2Sc2ccc(S(=O)(=O)N3CCOCC3)cn2)cc1	/	12	0.9	0.7	/	28
Cn1c(=O)[nH]c(=O)c2c1nc(N1CCCC1)n2CCCSc1nc2ccccc2o1	-6	9	0.9	0.8	46*	17
CCOc1ccc(OCC(=O)N2CCOCC2)cc1	-4	30	0.7	1.1	-2	-11
CCOc1ccccc1OCC(=O)Nc1ccc(S(=O)(=O)Nc2nc(C)cc(C)n2)cc1	1	15	0.8	0.5	-7	46
